Test systems include NCI-H23 lung; NCI-H226 lung; NCI-H322M lung; HOP-62 NSCLC; NCI-H460 lung; NCI-H522 lung; A549/ATCC NSCLC; 786-0 renal; COLO 205 colon; DU-145 prostate; K-562 leukemia; MDA-MB-231 breast; RXF 393 renal; SF-268 CNS; SF-295 CNS; SF-539 CNS; UACC-257 melanoma; M14 melanoma; HCT-15 colon; MALME-3M melanoma.
Holding throughout (test): NCI-60 one-dose screen, 48 h (100 = growth as untreated, 0 = no growth, -100 = all killed)
Common to all, as to conditions: 10 µM unless noted

About 83,000 compounds went through this panel and 20% of them were active in at least one assay; those are over-represented in the sample as a whole.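 Note: values are percent growth. 100 is the growth of untreated cells, values between 100 and 0 indicate rising inhibition; between -100 and 0 indicates cell death.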 Values without a mark were called inactive. Calls of active or inactive are those of the source. Rule for the calls: active = growth percent below 10; inactive = the rest.

Take `Clc1ccccc1[C@@H]1C[C@@H]2Cc3cc(Br)c4ccccc4c3N1O2`: the growth is 50.8% in the assay with NCI-H23 lung; 73.5% in the assay on NCI-H226 lung; 61% in the assay on NCI-H322M lung; 54.3% with HOP-62 NSCLC; 18.1% with NCI-H460 lung; 20% in the assay with NCI-H522 lung. The growth with A549/ATCC NSCLC was 48%; with 786-0 renal, 56.1%; in the assay with COLO 205 colon, 33.1%; in the assay on DU-145 prostate, 61%; in the assay on K-562 leukemia, 10%; in the assay with MDA-MB-231 breast it was 39%. Also, the growth in the assay with RXF 393 renal was 39.3%; in the assay with SF-268 CNS it was 46.1%; with SF-295 CNS, 24.6%; with SF-539 CNS, 6.71% (active); with UACC-257 melanoma it was 47.4%; with M14 melanoma, 20.8%. Further, the growth with HCT-15 colon was 35.7%.
Turning to `C[N+]1(CCC[N+]2(C)C[C@@H]3[C@H](C2)[C@@H]2C=C[C@H]3C2)CCOCC1` (some centres not stated), the growth is 105% in the assay on NCI-H23 lung; 110% in the assay on NCI-H226 lung; 106% in the assay with NCI-H322M lung; 94.3% in the assay on HOP-62 NSCLC; 116% in the assay on NCI-H460 lung; 106% in the assay with NCI-H522 lung. In addition, the growth in the assay on A549/ATCC NSCLC was 111%; with 786-0 renal it was 109%; in the assay with COLO 205 colon, 104%; in the assay on DU-145 prostate, 140%; in the assay with K-562 leukemia it was 110%; with MDA-MB-231 breast, 104%. For the same compound, the growth with RXF 393 renal was 121%; in the assay with SF-268 CNS, 115%; with SF-295 CNS, 113%; in the assay on SF-539 CNS, 100%; in the assay with UACC-257 melanoma it was 112%; with M14 melanoma, 108%. Also, the growth in the assay on HCT-15 colon was 91.4%.
On to `Cc1cc(NCCCNc2ccnc3cc(Cl)ccc23)nc(N2CCN(C)CC2)n1`, for which the growth in the assay with NCI-H23 lung was 95.1%; in the assay with NCI-H226 lung, 75.3%; in the assay with NCI-H322M lung it was 56.4%; with HOP-62 NSCLC, 62.7%; with NCI-H460 lung, 24.1%; with NCI-H522 lung, 4.29% (active). For the same compound, the growth in the assay with A549/ATCC NSCLC was 70.5%; in the assay on 786-0 renal, 78.7%; in the assay on COLO 205 colon, 48.1%; in the assay on DU-145 prostate, 78.2%; in the assay on K-562 leukemia it was 8.07% (active); in the assay on MALME-3M melanoma, 59.2%. Further, the growth in the assay with MDA-MB-231 breast was 53.8%; in the assay on SF-268 CNS, 70.7%; with SF-295 CNS, 61%; in the assay on SF-539 CNS, -18.8% (active); in the assay on UACC-257 melanoma it was 50.4%; in the assay on M14 melanoma it was 25.7%. The growth in the assay with HCT-15 colon is 43.6%.
`CCCCCCCCCCCCCCCCN=C(CC(=O)O)C(=O)O`: the growth in the assay with NCI-H23 lung is 103%; in the assay on NCI-H226 lung it was 99.4%; in the assay with NCI-H322M lung it was 91.7%; with HOP-62 NSCLC, 106%; in the assay on NCI-H460 lung it was 82.7%; with NCI-H522 lung, 87.5%. For the same compound, the growth with A549/ATCC NSCLC was 96.1%; in the assay with 786-0 renal, 95.4%; in the assay on COLO 205 colon, 97.9%; in the assay with DU-145 prostate, 78.8%; in the assay on K-562 leukemia, 80.6%; with MALME-3M melanoma, 111%. Besides, the growth in the assay on RXF 393 renal was 101%; with SF-268 CNS, 103%; in the assay with SF-295 CNS it was 103%; with SF-539 CNS, 125%; in the assay on UACC-257 melanoma, 114%; with M14 melanoma it was 95.8%. Moreover, the growth in the assay with HCT-15 colon was 102%.
Take `O[C@@H]1Cc2ccc3ccccc3c2N[C@H](c2ccoc2)C1`: the growth with NCI-H23 lung is 96.6%; in the assay on NCI-H226 lung it was 93.5%; with NCI-H322M lung, 112%; in the assay with HOP-62 NSCLC it was 98.8%; in the assay on NCI-H460 lung, 116%; with NCI-H522 lung it was 94.8%. Moreover, the growth in the assay on A549/ATCC NSCLC was 100%; with 786-0 renal, 108%; in the assay with COLO 205 colon, 107%; in the assay on DU-145 prostate, 112%; with K-562 leukemia it was 102%; with MDA-MB-231 breast, 96.2%. Also, the growth in the assay with RXF 393 renal was 108%; with SF-268 CNS it was 105%; in the assay with SF-295 CNS, 110%; in the assay with SF-539 CNS, 93.6%; in the assay on UACC-257 melanoma it was 105%; in the assay on M14 melanoma it was 101%. The growth with HCT-15 colon was 111%.
On to `COc1ccc(-c2cc(Cc3cccs3)c(=O)n(Cn3cncn3)n2)cc1`, for which the growth in the assay with NCI-H23 lung is 102%; in the assay with NCI-H226 lung, 96.3%; in the assay on NCI-H322M lung, 100%; in the assay on HOP-62 NSCLC it was 110%; in the assay on NCI-H460 lung it was 112%; in the assay with NCI-H522 lung, 91.6%. The growth in the assay with A549/ATCC NSCLC is 97.3%; in the assay on 786-0 renal it was 104%; in the assay with COLO 205 colon, 117%; in the assay with DU-145 prostate, 124%; in the assay with K-562 leukemia, 98.3%; in the assay with MDA-MB-231 breast, 87.5%. Further, the growth in the assay on RXF 393 renal is 110%; in the assay with SF-268 CNS it was 110%; in the assay with SF-295 CNS, 98.9%; in the assay with SF-539 CNS, 101%; with UACC-257 melanoma, 105%; with M14 melanoma, 107%. Also, the growth in the assay with HCT-15 colon is 101%.
As for `NS(=O)(=O)c1ccc(NC2=C(Cl)C(=O)c3ccccc3C2=O)cc1`, the growth in the assay on NCI-H23 lung was 80.9%; in the assay with NCI-H226 lung, 61.9%; in the assay with NCI-H322M lung it was 113%; in the assay with HOP-62 NSCLC, 102%; in the assay on NCI-H460 lung it was 116%; in the assay on NCI-H522 lung, 70.1%. Besides, the growth in the assay with A549/ATCC NSCLC was 112%; in the assay with 786-0 renal, 104%; in the assay on COLO 205 colon it was 95.2%; with DU-145 prostate, 142%; in the assay on K-562 leukemia, 18.6%; in the assay with MALME-3M melanoma, 135%. The growth was 79.7% in the assay with MDA-MB-231 breast; 118% in the assay on SF-268 CNS; 111% in the assay with SF-295 CNS; 89.6% with SF-539 CNS; 92.5% in the assay on UACC-257 melanoma; 99.9% in the assay on M14 melanoma. Also, the growth in the assay on HCT-15 colon was 46.5%.
For `c1cnc2ccc3ncccc3c2c1`, the growth in the assay with NCI-H23 lung was 118%; in the assay with NCI-H226 lung, 105%; in the assay with NCI-H322M lung it was 117%; with HOP-62 NSCLC, 82.6%; with NCI-H460 lung it was 105%; in the assay on NCI-H522 lung, 84.6%. Besides, the growth in the assay on A549/ATCC NSCLC is 90.2%; with 786-0 renal, 103%; with COLO 205 colon it was 109%; in the assay on DU-145 prostate, 117%; in the assay on K-562 leukemia, 106%; in the assay on MALME-3M melanoma, 146%. The growth was 114% in the assay with MDA-MB-231 breast; 107% in the assay with SF-268 CNS; 113% with SF-295 CNS; 104% in the assay on SF-539 CNS; 83.5% in the assay with UACC-257 melanoma; 99.8% in the assay with M14 melanoma. Moreover, the growth with HCT-15 colon was 108%.

Values taken from PubChem BioAssay (NCI).
